# Measured values reported in the supplement of paper PMC5919970.
# Structures can show the parent of a compound that is named as a salt. Over roughly 2,000 compounds, “fractional viability relative to vehicle” has its median near 0.91; the lowest 2% begin near 0.045. Shown is part of a subset that was picked to be rich in the lowest values.
# Tested on: TYKNU
# Assay: fractional viability relative to vehicle; TYKNU is a high-grade serous ovarian cancer line; higher = less growth inhibition
# Conditions: 72 h
# Method in brief: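 TYKNU control cells or lentiCRISPRv2 knockout derivatives were plated at 500 cells per well in duplicate into drug-stamped 384-well plates holding a ~2100-compound library at 2 or 10 μM. Culture was in RPMI 1640 with 10% FBS at 37 °C in 5% CO2, with 72 h of drug treatment. Viability was measured by Cell Titer Glo luminescence, and the averaged duplicate treatment wells were normalised to duplicate control wells at the same plate position.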
# [1] = 2uM, genotype: DNM1L knockout (sgDNM1L #1)
# [2] = 2uM, genotype: sgCTRLA1 (non-targeting control)
# [3] = 10uM, genotype: DNM1L knockout (sgDNM1L #1)
# [4] = 10uM, genotype: sgCTRLA1 (non-targeting control)
SMILES,fractional viability [1],fractional viability [2],fractional viability [3],fractional viability [4]
Nc1nccc(Oc2ccc(NC(=O)c3c[nH]cc(-c4ccc(F)cc4)c3=O)cc2F)c1Cl,1.09,1.05,0.598,0.808
CC1(C)CCC2=C(O1)c1ccccc1C(=O)C2=O [Beta-Lapachone],0.128,0.0912,0.0219,0.023
CC1=CC(=O)c2ccccc2C1=O [Menadione],0.872,1.1,0.952,0.951
N#C/C(=C(/N)Sc1ccc(N)cc1)c1ccccc1C(F)(F)F,0.881,0.905,0.626,0.785
OC[C@H]1O[C@@H](c2ccc(Cl)c(Cc3ccc(O[C@H]4CCOC4)cc3)c2)[C@H](O)[C@@H](O)[C@@H]1O,0.8,1.06,0.788,0.819
Oc1cc2c(cc1O)[C@@H]1c3ccc(O)c(O)c3OC[C@]1(O)C2 [Hematoxylin],0.878,1.11,0.861,0.977
CCOC(=O)[C@H](CCc1ccccc1)N[C@H]1CS[C@H](c2cccs2)CN(CC(=O)O)C1=O [Temocapril HCl],0.889,1.23,0.83,1.04
CC(C)c1cc(-c2n[nH]c(=O)n2-c2ccc3c(ccn3C)c2)c(O)cc1O [Ganetespib (STA-9090)],0.299,0.204,0.248,0.206
CN(C)S(=O)(=O)c1ccc2c(c1)/C(=C/c1cc3c([nH]1)CCCC3)C(=O)N2,0.562,0.815,0.234,0.264
Cc1[nH]c(/C=C2\C(=O)Nc3ccc(S(=O)(=O)N(C)c4cccc(Cl)c4)cc32)c(C)c1C(=O)N1CCN(C)CC1,1.02,0.999,0.152,0.189
Cc1[nH]c(/C=C2\C(=O)Nc3ccc(S(=O)(=O)Cc4c(Cl)cccc4Cl)cc32)c(C)c1C(=O)N1CCC[C@@H]1CN1CCCC1,0.317,0.279,0.0474,0.0167
CCOC(=O)c1ccc(NC(=O)O[C@H]2[C@H](OC(=O)Nc3ccc4c(c3)OCO4)[C@@H](OC(=O)Nc3ccc4c(c3)OCO4)[C@@H](OC)O[C@@H]2CO)cc1,0.821,1.04,0.616,0.615
CCCCCCCCC/C(=C\C1=C(C)C(=O)C(OC)=C(OC)C1=O)C(=O)O,0.847,0.878,0.855,0.701
Cn1sc(=O)n(Cc2ccccc2)c1=O,0.797,0.735,0.0256,0.00748
Cc1ccc(-n2sc(=O)n(Cc3ccc(F)cc3)c2=O)cc1,0.995,1.11,0.469,0.618
O=C(NC[C@H](O)CN1CCc2ccccc2C1)c1cc(NC2COC2)ncn1,0.764,0.899,0.604,0.662
COc1ccc(-c2ccc3ncc4c(c3c2)n(-c2ccc(N3CCNCC3)c(C(F)(F)F)c2)c(=O)n4C)cn1,0.0297,0.0315,0.0158,0.0115
Nc1ccc(-c2ccc3ncc4ccc(=O)n(-c5cccc(C(F)(F)F)c5)c4c3c2)cn1 [Torin 2],0.125,0.114,0.114,0.0945
O=C(Nc1ccc(OC(F)(F)F)cc1)c1sccc1NCc1ccnc2ccccc12,0.926,0.906,0.215,0.181

SMILES,fractional viability [1],fractional viability [2],fractional viability [3],fractional viability [4]
CN1CCN(c2c(F)cc3c(=O)c(C(=O)O)cn4c3c2OCN4C)CC1 [Marbofloxacin],1.13,1.21,0.971,1.01
Cc1c(C(=O)NN2CCCCC2)nn(-c2ccc(Cl)cc2Cl)c1-c1ccc(Cl)cc1 [Rimonabant],1.11,1.01,0.575,0.753
CNC(=O)c1ccc(Nc2ncc(C(F)(F)F)c(NCc3nccnc3N(C)S(C)(=O)=O)n2)cc1,0.702,0.772,0.213,0.179
CC(C)(O)c1ccccc1CC[C@@H](SCC1(CC(=O)O)CC1)c1cccc(/C=C/c2ccc3ccc(Cl)cc3n2)c1 [Montelukast Sodium],0.809,1.13,0.762,1.05
CCS(=O)(=O)Nc1ccc2c(c1)/C(=C(/Nc1ccc(CN3CCCCC3)cc1)c1ccccc1)C(=O)N2 [Hesperadin],0.316,0.329,0.0548,0.0381
CN(C)Cc1cccc(N/C(=C2\C(=O)Nc3cc(C(N)=O)ccc32)c2ccccc2)c1,1.01,0.992,1.05,0.912
COC(=O)c1ccc2c(c1)NC(=O)/C2=C(\Nc1ccc(N(C)C(=O)CN2CCN(C)CC2)cc1)c1ccccc1 [Nintedanib (BIBF 1120)],0.903,0.889,0.152,0.147
CC#CCn1c(N2CCC[C@@H](N)C2)nc2c1c(=O)n(Cc1nc(C)c3ccccc3n1)c(=O)n2C [Linagliptin],1.22,1.14,0.918,0.986
NC(=O)c1cn(Cc2c(F)cccc2F)nn1 [Rufinamide],0.992,1.08,1.07,1.04
Cc1cc(C)nc(NS(=O)(=O)c2ccc(NC(=S)NC(=O)COc3ccc(Br)cc3Cl)cc2)n1,1.05,1.04,0.706,1.08
CN1CCN(c2ccc(Nc3cc(-c4cccc(-n5ccc6cc(C7CC7)cc(F)c6c5=O)c4CO)cn(C)c3=O)nc2)CC1,0.836,0.97,0.114,0.182
CCOC(=O)[C@@H](N)Cc1ccc(-c2cc(O[C@H](c3ccc(Cl)cc3-n3ccc(C)n3)C(F)(F)F)nc(N)n2)cc1 [Telotristat Etiprate (LX 1606 Hippurate)],0.777,1.1,0.0468,0.12
COc1ccc(C[C@H](NC(=O)[C@H](C)NC(=O)CN2CCOCC2)C(=O)N[C@@H](Cc2ccccc2)C(=O)[C@@]2(C)CO2)cc1,0.0589,0.0514,0.0565,0.0416
CC(C)C[C@H](NC(=O)[C@H](CCc1ccccc1)NC(=O)CN1CCOCC1)C(=O)N[C@@H](Cc1ccccc1)C(=O)N[C@@H](CC(C)C)C(=O)[C@@]1(C)CO1 [Carfilzomib (PR-171)],0.0773,0.0587,0.0559,0.057
CC(C)C[C@H](NC(=O)[C@H](Cc1ccccc1)NC(=O)c1cnccn1)B(O)O [Bortezomib (PS-341)],0.1,0.0838,0.101,0.0762
CC(NC(=O)C(Cc1ccccc1)NC(=O)OCc1ccccc1)C(=O)CF (stereo not drawn),0.85,0.869,0.793,0.606
COC(=O)[C@H](Cc1ccccc1)NC(=O)[C@@H](N)CC(=O)O [Aspartame],1.02,1.15,0.941,0.985
COC[C@H](NC(=O)c1cnc(C)s1)C(=O)N[C@@H](COC)C(=O)N[C@@H](Cc1ccccc1)C(=O)[C@@]1(C)CO1 [Oprozomib (ONX 0912)],0.0658,0.0656,0.055,0.0445
